Data from PubChem BioAssay.
A number with no mark means an inactive call. No rule for the calls is given here.

Molecular target: Pantothenate synthetase (Mycobacterium tuberculosis (strain ATCC 25618 / H37Rv)) (UniProt P9WIL5)
Experiment: Recombinant Mtb pantothenate synthetase (PanC) inhibitors, coupled enzyme, confirmatory (AID 375);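 also: 0% = full reaction with vehicle and 100% = no enzyme background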
Conditions: coupled enzyme assay; at 10 µM, active compounds read high

Chain of Pantothenate synthetase (Mycobacterium tuberculosis (strain ATCC 25618 / H37Rv)) (P9WIL5 whole entry, looked up): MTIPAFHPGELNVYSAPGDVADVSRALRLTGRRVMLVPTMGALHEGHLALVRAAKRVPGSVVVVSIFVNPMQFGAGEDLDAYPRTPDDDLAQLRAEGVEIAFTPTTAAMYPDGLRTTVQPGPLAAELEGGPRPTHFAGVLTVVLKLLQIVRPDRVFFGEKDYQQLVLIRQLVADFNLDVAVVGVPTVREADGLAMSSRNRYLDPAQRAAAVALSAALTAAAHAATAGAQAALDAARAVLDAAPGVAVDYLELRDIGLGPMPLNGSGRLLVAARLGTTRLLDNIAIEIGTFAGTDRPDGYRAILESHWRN

Structure (SMILES) | inhibition [%]
Cc1oc2c(CN3CCOCC3)c(O)ccc2c(=O)c1-c1ccc(Br)cc1 | 0
COc1ccc(NC(=O)CSc2nc3c(c(=O)n2-c2ccc(F)cc2)SCC3)c(OC)c1 | 0
COc1ccc(CC(=O)OCc2nnc(C3COc4ccccc4O3)o2)cc1OC (stereo not given) | 0
Cc1nc2ccccn2c1/C(O)=C1\C(=O)C(=O)N(CCN2CCOCC2)C1c1cccs1 (stereo not given) | 0
CCCCOC(=O)CSc1nc2c(cc1C#N)C(=O)CC(C)(C)C2 | 0
COc1ccc(CNC(=O)c2cc3c(=O)n4ccccc4nc3n(Cc3ccco3)c2=N)cc1 | 0
CCCN(CCC)C(=O)C1CCN(c2cc(C)nc3c(-c4ccc(OC)c(OC)c4)c(C)nn23)CC1 | 0
CCOCCCNC(=O)CC1Oc2ccc(C)cc2NC1=O (stereo not given) | 0
COc1cc(C(N)=O)ccc1OCc1ccccc1 | 3
Nc1nc2n(n1)C(c1cccc(Cl)c1)CC(c1ccc(F)cc1)N2 (stereo not given) | 0
Cc1cccc(-c2c3c(=O)n(C)c(=O)n(C)c3cn2-c2ccc(O)cc2)c1 | 0
CCOc1ccccc1-n1c(SCC(=O)NC2CCCC2)nnc1-c1ccoc1C | 1
CCOC(=O)/C=C1\SCC(=O)N1Cc1ccc(Br)cc1 | 0
COc1ccccc1NC(=O)N1CCN(c2ccccc2F)CC1 | 0
COc1ccc(N2CCN(C(=O)CSc3nnc(Cn4nnc5ccccc54)n3C)CC2)cc1 | 0
CC(=O)Nc1cc(N2C(=O)CCC2=O)ccc1Cl | 0
O=C(Cn1cnc2sc(-c3ccccc3)cc2c1=O)N1CCOCC1 | 9
Cc1ccc(NC(=O)C2CCCN(S(=O)(=O)c3cnc[nH]3)C2)cc1C (stereo not given) | 11
COc1ccc(-c2noc(-c3ccccc3C(=O)Nc3cccnc3)n2)cc1 | 0
CCN(CCCNC(=O)C1CCN(S(=O)(=O)c2cccc3nonc23)CC1)Cc1ccccc1 | 6

Structure (SMILES) | inhibition [%]
Cc1nc2ccc(NC(=O)NCc3ccco3)cc2s1 | 0
Cc1cc(NC(=O)COc2cccc(C)c2C)no1 | 0
O=C(C(Cc1ccccc1)n1cccc1)N1CCCCCC1 (stereo not given) | 8
Cc1ccccc1NS(=O)(=O)c1cc(C(=O)N2CCCC2)ccc1C | 0
O=C(c1cc(C2CC2)on1)N1CCN(C(c2ccccc2)c2ccccc2)CC1 | 0
O=C(Nc1ccc(Cl)c(Cl)c1)Nc1cc(C(=O)N2CCOCC2)ccc1N1CCCCC1 | 4
O=C(c1ccccc1)N1CCN(Cc2ccccc2Br)CC1 | 3
Cc1ccc2c(c1)sc1ncc(NC(=O)c3ccccc3)c(=O)n12 | 2
O=C(Cn1nc(Cc2cccnc2)c2ccccc2c1=O)Nc1ccc2c(c1)OCO2 | 0
CCOC(=O)N1CCC(NC(=O)CSCc2nc(-c3cccc(OC)c3)oc2C)CC1 | 0
COc1ccc(S(=O)(=O)N(C)CC(=O)N2CCCCC2)cc1Cl | 0
Cc1cc(C(F)F)n2nc(C(=O)Nc3ccc(S(=O)(=O)N4CCCCCC4)cc3)nc2n1 | 1
COc1cc(-c2nc(-c3cccc(C(F)(F)F)c3)no2)cc(OC)c1OC | 0
O=C(CN1C(=O)COc2ccccc21)NCCN1CCc2ccccc2C1 | 7
COc1cc(NC(=O)Cc2cccs2)ccc1-n1cnnn1 | 10
CC1CCN(CCn2c(=S)[nH]c3ncccc3c2=O)CC1 | 0
Cc1ccc(NS(=O)(=O)c2cn(C)cn2)cc1 | 5
Cc1cc(C)n(-c2cc(N3CCOCC3)nc(-c3ccccc3)n2)n1 | 2
Cc1ccnc(NC(=O)Nc2ccc(F)cc2)c1 | 0
CN1CCN(S(=O)(=O)c2ccc(NC(=O)c3ccc(F)cc3)cc2)CC1 | 0
